This is an account of results in PubChem BioAssay (NCI).

About 79,000 compounds went through this panel and 15% of them were active in at least one assay; those are over-represented in the sample as a whole. The source made the active and inactive calls. Cut-off read from the data, not from the text of the source: active = growth inhibition above about 70%; inactive = the rest.

The nature of one experiment: NCI Yeast Anticancer Drug Screen. Data for the sgs1 mgt1 strain (AID 161).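 Note: 0% = growth of cultures given vehicle only.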 Conditions: S. cerevisiae sgs1 mgt1 strain, at 5.0 µM (retest, dose inferred, filed as 0.5), stronger effect = higher value. The essentials:
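Genetically altered yeast, compound exposure, growth inhibition relative to vehicle.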
`CC(C)N=C(NC(C)C)SCCCCCCSC(=NC(C)C)NC(C)C`: the growth inhibition was -7% (inactive).
For `CCCCCOC(=S)SSSC(=S)OCCCCC`, the growth inhibition is 6% (inactive).
The same measure, in the same setting: with `CCCCCCCCCCCCCCCC[N+](C)(C)CC(=O)O` the figure was 19% (inactive); with `Cc1cc(C)c([O-])c(-[n+]2c(-c3ccccc3)cc(-c3ccccc3)cc2-c2ccccc2)c1`, 22% (inactive); with `CC(=O)NNc1ccc(Cl)cc1[N+](=O)[O-]`, -6% (inactive).
Take `O=C(NC(=Nc1ccccc1)SCCSC(=Nc1ccccc1)NC(=O)c1ccccc1)c1ccccc1`: the growth inhibition was 10% (inactive).
Same read-out and setting: with `CN(C)CCCNc1ccc(O)c2c1C(=O)c1ccccc1C2=O` the figure was 96% (active); with `COC(=O)C(=O)C(/C=N/C(=S)NCCc1ccc(OC)c(OC)c1)=C(/O)c1ccc([N+](=O)[O-])cc1`, 13% (inactive).
On the same count and under the same terms, for `CCCC(=O)OCC1CC2C=CC1C2` (stereo not given) the value was 0% (inactive); for `CN(NC(=O)/C(=C/c1cc(Cl)cc(Cl)c1O)NC(=O)c1ccccc1)c1cnn(-c2ccccc2)c(=O)c1Cl`, -4% (inactive); for `CC(C)N(C(=O)CC1(O)CCCCC1)C(C)C`, 1% (inactive).
Turning to `COC(=O)C1C(c2ccccc2)=N[C@@H](c2ccccc2)[C@H]1C(=O)OC` (stereo not given in full), the growth inhibition is 9% (inactive).
On the same count and under the same terms, with `O=C1C(=Cc2ccccc2O)N=C(c2ccccc2)N1n1c(-c2ccccc2)nc2ccccc2c1=O` the figure was 0% (inactive); with `CCOc1ccc2c(c1)[n+]([O-])c(-c1ccc([N+](=O)[O-])cc1)c(N)[n+]2[O-]`, 38% (inactive).
Same read-out and setting: with `O=C(NCCCNCCCCNCCCNC(=O)c1cc(-c2ccccc2)nc2ccccc12)c1cc(-c2ccccc2)nc2ccccc12` the figure was 34% (inactive).
Still for that read-out and setting: for `CC1=C(C(=O)Nc2cccc3ccccc23)C(c2cccc([N+](=O)[O-])c2)C(C(=O)Nc2cccc3ccccc23)=C(C)N1` the value was 7% (inactive).
Regarding `O=C1OC(c2ccc(O)cc2)Sc2ccccc21` (stereo not given), the growth inhibition is -43% (inactive).
Still for that read-out and setting: for `CC(C)(C)c1ccc(-c2nc3ccccc3c(=O)o2)cc1` the value was 14% (inactive).
Same read-out and setting: with `O=C(N/C(=C/c1ccc(Cl)cc1Cl)c1nc2ccccc2s1)c1ccccc1` the figure was 56% (inactive); with `O=C(O)C/C(=C\c1ccco1)C(=O)O`, -4% (inactive); with `CN(C)Cc1cc(N=Nc2ccc(Cl)c(Cl)c2)ccc1O`, -20% (inactive).
On the same count and under the same terms, for `CC(=O)OC1C(O)C(C)OC(OC(=O)C2CCC3C(C2)OC2(CC(OC(=O)/C=C/c4ccccc4)C(C)CO2)C32CO2)C1OC1OC(C)C(O)C(O)C1O` (stereo not given) the value was 26% (inactive).
As to `O=C1c2ccccc2C(=O)c2c(/C=C\N3CCCCC3)ccnc21`, the growth inhibition was 40% (inactive).
Still for that read-out and setting: with `CCN(CC)c1ccc(NC(CC(O)c2ccccc2)c2ccccc2)cc1` (stereo not given) the figure was -5% (inactive).
Same read-out and setting: for `CCOC(=O)Nc1nc2ccc(SC#N)cc2s1` the value was 9% (inactive); for `CSC(SC)C(SC)SC`, -4% (inactive).
Same read-out and setting: with `N#CC(C(=O)C(=O)Nc1ccc(Cl)cc1)c1c(Cl)cccc1Cl` (stereo not given) the figure was 24% (inactive).
Turning to `CN(/N=C\c1cccc([N+](=O)[O-])c1)C(c1cccc([N+](=O)[O-])c1)N(C)/N=C/c1cccc([N+](=O)[O-])c1` (stereo not given), the growth inhibition was 2% (inactive).
Same read-out and setting: with `Oc1cc(Br)cc2cc(Br)cnc12` the figure was 95% (active).
With `COc1ccccc1C(C)c1ccc2ccccc2c1C(=O)O` (stereo not given), the growth inhibition was 1% (inactive).
For the molecule `Cc1ccnc2[nH]c3ccccc3c(=O)c12`, the growth inhibition was 18% (inactive).
The same measure, in the same setting: with `COc1cc(OC)c(/C=C\c2ccnc3ccccc23)c(OC)c1` the figure was 26% (inactive).
Consider `COC(=O)C1(COCc2ccccc2)CCCC2OC21` (stereo not given), for which the growth inhibition is -31% (inactive).
The same measure, in the same setting: for `O=[N+]([O-])/C(=C\c1cccs1)c1ccccc1` the value was 83% (active); for `Cc1cc(C(O)(c2cc(C)c(O)c(C(=O)O)c2)c2cc(C)c(O)c(C(=O)O)c2)cc(C(=O)O)c1O`, 0% (inactive); for `CC(C)C(C)(C(=O)O)C(C)C`, 2% (inactive).
For `CN(Cc1cc(Cl)cc(Cl)c1)CC(C(=O)c1ccccc1)c1ccccc1` (stereo not given), the growth inhibition was 57% (inactive).
Still for that read-out and setting: with `O=c1[nH]c(Cc2ccccc2)nc2c1sc1nc3ccccc3n12` the figure was 19% (inactive); with `CC(NNC(=S)N1CCCC1)c1cccnn1` (stereo not given), 97% (active); with `Cc1ccc2c(c1)C(O)(c1ccccc1)CCS2` (stereo not given), 86% (active).

Staying with this experiment, now noted: S. cerevisiae sgs1 mgt1 strain, at 50.0 µM (retest, dose inferred, filed as 5.0), stronger effect = higher value.
Consider `CC(C)N=C(NC(C)C)SCCCCCCSC(=NC(C)C)NC(C)C`, for which the growth inhibition is 1% (inactive).
Same read-out and setting: for `CCCCCOC(=S)SSSC(=S)OCCCCC` the value was 97% (active).
Consider `CCCCCCCCCCCCCCCC[N+](C)(C)CC(=O)O`, for which the growth inhibition is 97% (active).
For `Cc1cc(C)c([O-])c(-[n+]2c(-c3ccccc3)cc(-c3ccccc3)cc2-c2ccccc2)c1`, the growth inhibition was 22% (inactive).
Same read-out and setting: with `CC(=O)NNc1ccc(Cl)cc1[N+](=O)[O-]` the figure was 20% (inactive).
With `O=C(NC(=Nc1ccccc1)SCCSC(=Nc1ccccc1)NC(=O)c1ccccc1)c1ccccc1`, the growth inhibition was 10% (inactive).
The same measure, in the same setting: for `CN(C)CCCNc1ccc(O)c2c1C(=O)c1ccccc1C2=O` the value was 99% (active); for `COC(=O)C(=O)C(/C=N/C(=S)NCCc1ccc(OC)c(OC)c1)=C(/O)c1ccc([N+](=O)[O-])cc1`, 1% (inactive).
The same measure, in the same setting: with `CCCC(=O)OCC1CC2C=CC1C2` (stereo not given) the figure was -1% (inactive).
Same read-out and setting: with `CN(NC(=O)/C(=C/c1cc(Cl)cc(Cl)c1O)NC(=O)c1ccccc1)c1cnn(-c2ccccc2)c(=O)c1Cl` the figure was 45% (inactive); with `CC(C)N(C(=O)CC1(O)CCCCC1)C(C)C`, -11% (inactive); with `COC(=O)C1C(c2ccccc2)=N[C@@H](c2ccccc2)[C@H]1C(=O)OC` (stereo not given in full), 3% (inactive).
On to `O=C1C(=Cc2ccccc2O)N=C(c2ccccc2)N1n1c(-c2ccccc2)nc2ccccc2c1=O`, for which the growth inhibition is 24% (inactive).
On the same count and under the same terms, with `CCOc1ccc2c(c1)[n+]([O-])c(-c1ccc([N+](=O)[O-])cc1)c(N)[n+]2[O-]` the figure was 96% (active); with `O=C(NCCCNCCCCNCCCNC(=O)c1cc(-c2ccccc2)nc2ccccc12)c1cc(-c2ccccc2)nc2ccccc12`, 99% (active).
Same read-out and setting: with `CC1=C(C(=O)Nc2cccc3ccccc23)C(c2cccc([N+](=O)[O-])c2)C(C(=O)Nc2cccc3ccccc23)=C(C)N1` the figure was 32% (inactive); with `O=C1OC(c2ccc(O)cc2)Sc2ccccc21` (stereo not given), 40% (inactive).
On the same count and under the same terms, with `CC(C)(C)c1ccc(-c2nc3ccccc3c(=O)o2)cc1` the figure was 74% (active); with `O=C(N/C(=C/c1ccc(Cl)cc1Cl)c1nc2ccccc2s1)c1ccccc1`, 99% (active).
Consider `O=C(O)C/C(=C\c1ccco1)C(=O)O`, for which the growth inhibition is -2% (inactive).
Same read-out and setting: for `CN(C)Cc1cc(N=Nc2ccc(Cl)c(Cl)c2)ccc1O` the value was 44% (inactive).
As for `CC(=O)OC1C(O)C(C)OC(OC(=O)C2CCC3C(C2)OC2(CC(OC(=O)/C=C/c4ccccc4)C(C)CO2)C32CO2)C1OC1OC(C)C(O)C(O)C1O` (stereo not given), the growth inhibition was 98% (active).
On the same count and under the same terms, with `O=C1c2ccccc2C(=O)c2c(/C=C\N3CCCCC3)ccnc21` the figure was 99% (active); with `CCN(CC)c1ccc(NC(CC(O)c2ccccc2)c2ccccc2)cc1` (stereo not given), 5% (inactive); with `CCOC(=O)Nc1nc2ccc(SC#N)cc2s1`, 96% (active).
Same read-out and setting: for `CSC(SC)C(SC)SC` the value was 99% (active).
Still for that read-out and setting: with `N#CC(C(=O)C(=O)Nc1ccc(Cl)cc1)c1c(Cl)cccc1Cl` (stereo not given) the figure was 8% (inactive); with `CN(/N=C\c1cccc([N+](=O)[O-])c1)C(c1cccc([N+](=O)[O-])c1)N(C)/N=C/c1cccc([N+](=O)[O-])c1` (stereo not given), 74% (active); with `Oc1cc(Br)cc2cc(Br)cnc12`, 98% (active).
With `COc1ccccc1C(C)c1ccc2ccccc2c1C(=O)O` (stereo not given), the growth inhibition was 90% (active).
The same measure, in the same setting: for `Cc1ccnc2[nH]c3ccccc3c(=O)c12` the value was 96% (active); for `COc1cc(OC)c(/C=C\c2ccnc3ccccc23)c(OC)c1`, 96% (active).
Still for that read-out and setting: for `COC(=O)C1(COCc2ccccc2)CCCC2OC21` (stereo not given) the value was -2% (inactive); for `O=[N+]([O-])/C(=C\c1cccs1)c1ccccc1`, 99% (active).
Same read-out and setting: for `Cc1cc(C(O)(c2cc(C)c(O)c(C(=O)O)c2)c2cc(C)c(O)c(C(=O)O)c2)cc(C(=O)O)c1O` the value was 1% (inactive); for `CC(C)C(C)(C(=O)O)C(C)C`, 3% (inactive); for `CN(Cc1cc(Cl)cc(Cl)c1)CC(C(=O)c1ccccc1)c1ccccc1` (stereo not given), 96% (active).
For `O=c1[nH]c(Cc2ccccc2)nc2c1sc1nc3ccccc3n12`, the growth inhibition is 92% (active).
Still for that read-out and setting: for `CC(NNC(=S)N1CCCC1)c1cccnn1` (stereo not given) the value was 99% (active); for `Cc1ccc2c(c1)C(O)(c1ccccc1)CCS2` (stereo not given), 97% (active).
